High-throughput results from PubChem.
Beta2AR agonist = activates human beta-2 adrenergic receptor causing internalization | P07550 | Am2.2-beta2AR cells, FAP receptor internalization, flow cytometry | 340,000 compounds, 0.43% hits | response, % (test concentration not listed);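 active means response above a set limit, near 3 SD of response in nonfluorescent compounds, cut at about 42% in these data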
A1 inh = inhibitors of the anti-apoptotic protein A1, read as caspase activation; MEF A1-2A-BIM cells, Caspase-Glo 3/7 luminescence, 3 h; percent of clofoctol response, vehicle zero; AID 2462; caspase activation, % (no concentration beside the values); 330,000 compounds, 0.066% hits;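 active means over half of replicate activation scores above 10%, or exactly half above 10 with the replicate mean above 10; inconclusive means replicate mean below 10 yet half the replicates above 10; inactive means over half of replicates below 10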
TLR4-MyD88 BLA = blocks binding of human TLR4 to MyD88. HeLa CL3-4 TLR4/MyD88 BLA complementation, FRET ratio. O00206+Q99836. 200,000 compounds, 0.18% hits. inhibition, % at 8.4 µM; in the data active means inhibition above about 25%;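 further: 0% = vehicle and 100% = reference inhibitor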
NOD2-RIPK2 inh = inhibitors of human NOD2-RIPK2 interaction. O43353. CHO BLA complementation NOD2-RIPK2, CCF4 ratio. inhibition, % at 4.98 µM. 360,000 compounds, 0.38% hits. AID 624267; in the data active means inhibition above about 21%;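 further: 0% = vehicle only and 100% = reference blocker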
Target sequence (O43353 whole entry, looked up): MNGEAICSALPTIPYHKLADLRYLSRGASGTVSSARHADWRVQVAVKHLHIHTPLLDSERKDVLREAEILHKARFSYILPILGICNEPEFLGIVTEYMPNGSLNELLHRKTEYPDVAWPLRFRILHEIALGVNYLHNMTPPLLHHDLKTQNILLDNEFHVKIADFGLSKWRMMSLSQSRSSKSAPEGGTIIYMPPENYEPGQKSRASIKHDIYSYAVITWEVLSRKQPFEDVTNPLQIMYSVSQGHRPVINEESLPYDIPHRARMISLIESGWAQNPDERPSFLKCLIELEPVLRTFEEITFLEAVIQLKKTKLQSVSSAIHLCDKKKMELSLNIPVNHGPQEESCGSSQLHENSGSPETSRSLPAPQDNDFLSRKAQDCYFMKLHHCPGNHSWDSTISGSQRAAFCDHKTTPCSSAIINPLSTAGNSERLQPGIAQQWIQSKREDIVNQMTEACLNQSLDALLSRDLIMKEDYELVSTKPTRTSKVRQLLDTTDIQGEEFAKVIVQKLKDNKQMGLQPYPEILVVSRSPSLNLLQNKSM
NTR1 agonist = agonists of human neurotensin receptor NTR1. NTR1-U2OS beta-arrestin-GFP spot imaging, agonist mode. activation, % at 20 µM. 330,000 compounds, 0.17% hits. AID 493036;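 active means activation at or above 40% of the spot to cytoplasm intensity ratio, with at least 20 cells analyzed; inconclusive means wells under 20 cells, flagged as cytotoxic or low count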;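 further: 0% = DMSO without peptide and 100% = 100 nM NTR1 peptide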
TLR9-MyD88 block = blocks human TLR9 binding to MyD88; 340,000 compounds, 0.21% hits; inhibition, % at 4.98 µM; CHO BLA complementation TLR9-MyD88, CCF4 FRET ratio;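 active means inhibition above the mean over all tested compounds plus 3 SD, cut at about 21% in these data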;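 further: 0% = DMSO only wells and 100% = clavulanate BLA inhibitor control wells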
NOD2-RIPK2 conf = confirmation of human NOD2-RIPK2 interaction inhibitors. shares compounds with NOD2-RIPK2 inh. CHO cells, NOD2-RIPK2 BLA complementation, CCF4 FRET. inhibition, % at 4.98 µM. 1,200 compounds, 70% hits;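 active means mean inhibition across replicates above a set limit taken from the earlier primary screen, cut at about 21% in these data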;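 further: 0% = DMSO-only wells and the high end = clavulanate BLA-blocked wells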
BLA counter = counter-screen for NOD2-RIPK2 interaction inhibitors: BLA reporter | shares compounds with NOD2-RIPK2 inh | CHO BLA reporter, CCF4 FRET ratio, counterscreen | inhibition, % at 4.98 µM | 1,200 compounds, 57% hits | AID 624371;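 active means mean inhibition above the low-control mean inhibition plus three low-control SD, cut at about 11% in these data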;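 further: 0% = DMSO only wells and 100% = clavulanate high control wells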
Numbers without * were called inactive. This is a sample that favours compounds with a hit; in the whole collection about 0.97% have one here.

Results for O=C(NC1CCCCC1)C(c1ccncc1)n1c(=O)c(-c2cc3ccccc3[nH]2)nc2ccccc21 (stereo not given) ?
NOD2-RIPK2 inh: 53.1*; NOD2-RIPK2 conf: 47.6*; BLA counter: 68.2*

Results for O=C(Nc1ccc2ccccc2c1)C(c1ccccc1F)n1c(=O)c(-c2cc3ccccc3[nH]2)nc2ccccc21 (stereo not given) ?
NOD2-RIPK2 inh: 44.9*; NOD2-RIPK2 conf: 41.8*; BLA counter: 66.7*

What do the screens show for `CCC(=O)Oc1ccc2c(c1)O/C(=C\c1ccco1)C2=O`?
Beta2AR agonist: -0.9; A1 inh: -2.0; NOD2-RIPK2 inh: 44.4*; NTR1 agonist: -0.8; NOD2-RIPK2 conf: 56.0*; BLA counter: 60.8*

What do the screens show for `CSc1nc2ccc(NC(=O)c3ccc(Cl)s3)cc2s1`?
Beta2AR agonist: -7.0; A1 inh: -2.5; TLR4-MyD88 BLA: 9.4; NOD2-RIPK2 inh: 1.6; NTR1 agonist: 8.2; TLR9-MyD88 block: -6.6

How did Cc1ccc(-c2cc(-c3n[nH]c(=S)o3)c3ccccc3n2)cc1 do in these assays?
Beta2AR agonist: -3.0; A1 inh: 0.6; TLR4-MyD88 BLA: 3.7; NOD2-RIPK2 inh: 21.7*; TLR9-MyD88 block: 6.5; NOD2-RIPK2 conf: 10.4; BLA counter: 7.5

Results for CCc1ccc(NC(=O)Nc2ccon2)cc1 ?
Beta2AR agonist: 8.1; A1 inh: -6.7; NOD2-RIPK2 inh: 0.5; NTR1 agonist: 2.5; TLR9-MyD88 block: 2.8

What do the screens show for `CC(=O)c1ccc(/C=C/c2nc3ccccc3n2C)o1`?
Beta2AR agonist: -22.0; A1 inh: -5.2; NOD2-RIPK2 inh: 54.2*; NTR1 agonist: -0.2; NOD2-RIPK2 conf: 68.1*; BLA counter: 69.8*

What do the screens show for `CCCN1C(=O)S/C(=C/c2ccc(N3CCOCC3)o2)C1=O`?
Beta2AR agonist: 7.9; A1 inh: -0.1; NOD2-RIPK2 inh: 41.0*; NTR1 agonist: -2.4; TLR9-MyD88 block: 14.9; NOD2-RIPK2 conf: 6.2; BLA counter: 5.2

What do the screens show for `CC1=C(CO)C(=O)OC([C@@H](C)C2CC[C@H]3C4C[C@H]5O[C@]56[C@@H](O)C=CC(=O)[C@]6(C)C4CC[C@]23C)C1` (stereo not given in full)?
Beta2AR agonist: 21.7; A1 inh: -0.6; NOD2-RIPK2 inh: 46.9*; TLR9-MyD88 block: 3.1; NOD2-RIPK2 conf: 62.6*; BLA counter: 7.0

What do the screens show for `O=C(NC1CCCCC1)C(c1cccc2ccccc12)n1c(=O)c(-c2cc3ccccc3[nH]2)nc2ccccc21` (stereo not given)?
NOD2-RIPK2 inh: 38.5*; NOD2-RIPK2 conf: 34.2*; BLA counter: 62.3*

What do the screens show for `COc1ccc(-c2nn(-c3ccccc3)cc2/C=C/C(=O)OCC(=O)Nc2cccc(C#N)c2)cc1`?
Beta2AR agonist: 17.7; A1 inh: -0.4; TLR4-MyD88 BLA: -2.0; NOD2-RIPK2 inh: 35.7*; NTR1 agonist: 1.2; TLR9-MyD88 block: -5.6; NOD2-RIPK2 conf: -2.0; BLA counter: -9.6

Results for CN1CCN(c2ccc(NC(=O)c3ccc([N+](=O)[O-])o3)cc2Cl)CC1 ?
Beta2AR agonist: 29.4; A1 inh: 0.1; NOD2-RIPK2 inh: 23.3*; NTR1 agonist: 6.2; TLR9-MyD88 block: 8.6; NOD2-RIPK2 conf: 20.0; BLA counter: 16.6*

Results for COc1ccc(-c2csc(Nc3ccc(S(=O)(=O)Nc4cc(C)on4)cc3)n2)cc1C ?
Beta2AR agonist: 21.1; A1 inh: 1.0; TLR4-MyD88 BLA: -2.8; NOD2-RIPK2 inh: -8.1; NTR1 agonist: -0.1; TLR9-MyD88 block: 8.3

What do the screens show for `O=C(c1ccc(-n2cccn2)cc1)N1CCc2ccccc2C1`?
Beta2AR agonist: -18.2; A1 inh: -1.4; NOD2-RIPK2 inh: 6.9; NTR1 agonist: 0.7; TLR9-MyD88 block: -3.3

What do the screens show for `CC(C)(C)NC(=O)C(c1ccnc2ccccc12)n1c(=O)c(-c2cc3ccccc3[nH]2)nc2ccccc21` (stereo not given)?
NOD2-RIPK2 inh: 49.3*; NOD2-RIPK2 conf: 45.6*; BLA counter: 65.5*

What do the screens show for `CCOc1ccccc1/C=N/n1c(C)nc2ccccc2c1=O`?
Beta2AR agonist: -1.0; A1 inh: 0.4; NOD2-RIPK2 inh: 2.1; NTR1 agonist: 2.1; TLR9-MyD88 block: 5.7

Results for Cn1c(SCC(=O)N2c3ccccc3Sc3ccccc32)nc2ccccc21 ?
Beta2AR agonist: -1.2; A1 inh: 0.2; TLR4-MyD88 BLA: -3.5; NOD2-RIPK2 inh: -2.4; NTR1 agonist: 1.7; TLR9-MyD88 block: -1.2

Results for Cn1cnnc1SCC(=O)n1c2ccccc2c2ccccc21 ?
Beta2AR agonist: -10.9; A1 inh: 0.7; TLR4-MyD88 BLA: 2.1; NOD2-RIPK2 inh: -4.8; NTR1 agonist: 1.3; TLR9-MyD88 block: 4.8

What do the screens show for `O=C(Cn1nnc2c(cnn2-c2ccccc2)c1=O)N1CCN(c2ccccc2F)CC1`?
Beta2AR agonist: 14.9; A1 inh: -0.6; TLR4-MyD88 BLA: -1.4; NOD2-RIPK2 inh: -2.3; NTR1 agonist: 0.3; TLR9-MyD88 block: -6.6

Results for CCOC(=O)C1(CCCc2ccccc2)CCN(C(=O)c2ccoc2)CC1 ?
Beta2AR agonist: 6.0; A1 inh: 0.4; TLR4-MyD88 BLA: -2.6; NOD2-RIPK2 inh: 44.6*; NTR1 agonist: 2.6; TLR9-MyD88 block: -7.2; NOD2-RIPK2 conf: -0.8; BLA counter: -3.8

Results for C=CCn1c(-c2oc3nc(-c4ccccc4)cc(-c4ccccc4)c3c2N)n[nH]c1=S ?
Beta2AR agonist: -2.1; A1 inh: 0.6; TLR4-MyD88 BLA: 7.7; NOD2-RIPK2 inh: 34.1*; NTR1 agonist: 0.9; TLR9-MyD88 block: 1.3; NOD2-RIPK2 conf: 86.5*; BLA counter: 88.2*

How did COc1ccc(OC)c2sc(N(CCCN(C)C)C(=O)c3ccc(S(=O)(=O)N4CCc5ccccc5C4)cc3)nc12 do in these assays?
A1 inh: inconclusive; NTR1 agonist: 1.5

How did COc1cc(C=C2C(=O)C=CC2=O)ccc1O do in these assays?
NOD2-RIPK2 inh: 65.6*; NOD2-RIPK2 conf: 93.2*; BLA counter: 30.3*

What do the screens show for `CN(C)c1ccc(C=Cc2ccnc3ccccc23)cc1N`?
NOD2-RIPK2 inh: 32.6*; NOD2-RIPK2 conf: 32.4*; BLA counter: 32.5*

How did CC(=O)Oc1ccccc1C(=O)C=Cc1cccc([N+](=O)[O-])c1 do in these assays?
Beta2AR agonist: 65.4*; NOD2-RIPK2 inh: 60.1*; TLR9-MyD88 block: 7.4; NOD2-RIPK2 conf: 71.4*; BLA counter: -4.5
